From PubChem BioAssay AID1159580 (chemical genetic matrix, 2015)
Hit rate of the full screen: of about 5,500 compounds, about 2,000 (36%) were called active. Another 18% or so got no clear call; they are omitted. No stated cut-off is given here; in the data, active means normalized growth mostly below about 0.91 (no sharp cut-off); inconclusive means no clear call, values can overlap the other calls; inactive means mostly above about 0.92. The list shows a part of the results.

Assay: chemical genetic growth profiling, strain panel (AID 1159580);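 further: tested at 20 µM; growth read once vehicle control cultures reached saturation at 30 °C; 1 = growth at the plate median or of vehicle wells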
Conditions: S. cerevisiae deletion strains, growth OD

Measured: normalized growth

CC(C)(C)C(=O)C(Oc1ccc(Cl)cc1)n1cncn1 (stereo not given)
inactive: locus YGL167C, strain pmr1, stronger effect = lower value 0.923
active: locus YAL021C, strain ccr4, stronger effect = lower value 0.639 | locus YAL026C, strain drs2, stronger effect = lower value 0.081 | locus YAL030W, strain snc1, stronger effect = lower value 0.133 | locus YBL061C, strain skt5, stronger effect = lower value 0.136 | locus YBR009C, strain hhf1, stronger effect = lower value 0.133 | locus YBR023C, strain chs3, stronger effect = lower value 0.131 | locus YBR171W, strain sec66, stronger effect = lower value 0.591 | locus YBR231C, strain swc5, stronger effect = lower value 0.119 | locus YBR279W, strain paf1, stronger effect = lower value 0.198 | locus YCL011C, strain gbp2, stronger effect = lower value 0.124 | locus YCL016C, strain dcc1, stronger effect = lower value 0.129 | locus YCL061C, strain MRC1, stronger effect = lower value 0.203 | locus YCL069W, strain vba3, stronger effect = lower value 0.106 | locus YCR088W, strain abp1, stronger effect = lower value 0.25 | locus YDL005C, strain med2, stronger effect = lower value 0.565 | locus YDL040C, strain nat1, stronger effect = lower value 0.272 | locus YDR001C, strain nth1, stronger effect = lower value 0.221 | locus YDR069C, strain doa4, stronger effect = lower value 0.655 | locus YDR137W, strain rgp1, stronger effect = lower value 0.779 | locus YDR159W, strain sac3, stronger effect = lower value 0.171 | locus YDR195W, strain ref2 0.573 | locus YDR297W, strain sur2, stronger effect = lower value 0.19 | locus YDR334W, strain swr1, stronger effect = lower value 0.141 | locus YDR335W, strain msn5, stronger effect = lower value 0.223 | locus YDR392W, strain spt3, stronger effect = lower value 0.104 | locus YEL003W, strain gim4, stronger effect = lower value 0.154 | locus YEL037C, strain rad23, stronger effect = lower value 0.268 | locus YEL061C, strain CIN8 (second series), stronger effect = lower value 0.139 | locus YER015W, strain faa2, stronger effect = lower value 0.201 | locus YER016W, strain bim1, stronger effect = lower value 0.187 | locus YER111C, strain swi4, stronger effect = lower value 0.758 | locus YER155C, strain BEM2 (second series), stronger effect = lower value 0.746 | locus YFR010W, strain ubp6, stronger effect = lower value 0.558 | locus YGL173C, strain kem1, stronger effect = lower value 0.701 | locus YGL227W, strain vid30, stronger effect = lower value 0.158 | locus YGL240W, strain doc1, stronger effect = lower value 0.714 | locus YGL253W, strain hxk2, stronger effect = lower value 0.0776 | locus YHR013C, strain ard1, stronger effect = lower value 0.162 | locus YHR027C, strain rpn1, stronger effect = lower value 0.337 | locus YHR030C, strain SLT2, stronger effect = lower value 0.113 | locus YHR079C, strain IRE1, stronger effect = lower value 0.264 | locus YHR142W, strain chs7, stronger effect = lower value 0.107 | locus YJL092W, strain hpr5, stronger effect = lower value 0.177 | locus YJL095W, strain BCK1 (second series), stronger effect = lower value 0.0779 | locus YJL095W, strain BCK1, stronger effect = lower value 0.129 | locus YJL115W, strain asf1, stronger effect = lower value 0.396 | locus YJL129C, strain trk1, stronger effect = lower value 0.183 | locus YJL154C, strain vps35, stronger effect = lower value 0.409 | locus YJL164C, strain tpk1, stronger effect = lower value 0.11 | locus YJL166W, strain qcr8, stronger effect = lower value 0.109 | locus YJL187C, strain SWE1, stronger effect = lower value 0.135 | locus YJR066W, strain TOR1, stronger effect = lower value 0.14 | locus YKL160W, strain elf1, stronger effect = lower value 0.112 | locus YKR026C, strain gcn3, stronger effect = lower value 0.47 | locus YKR091W, strain srl3, stronger effect = lower value 0.247 | locus YLL001W, strain dnm1, stronger effect = lower value 0.168 | locus YLL026W, stronger effect = lower value 0.0984 | locus YLL041C, strain sdh2, stronger effect = lower value 0.159 | locus YLR027C, strain aat2, stronger effect = lower value 0.115 | locus YLR113W, strain HOG1, stronger effect = lower value 0.308 | locus YLR221C, strain rsa3, stronger effect = lower value 0.118 | locus YLR258W, strain gsy2, stronger effect = lower value 0.133 | locus YLR262C, strain YPT6 (second series), stronger effect = lower value 0.66 | locus YLR320W, strain mms22, stronger effect = lower value 0.125 | locus YLR342W, strain FKS1, stronger effect = lower value 0.155 | locus YLR357W, strain rsc2, stronger effect = lower value 0.513 | locus YLR370C, strain arc18, stronger effect = lower value 0.184 | locus YLR384C, strain iki3, stronger effect = lower value 0.672 | locus YML120C, strain ndi1, stronger effect = lower value 0.153 | locus YMR058W, strain fet3, stronger effect = lower value 0.184 | locus YMR125W, strain sto1, stronger effect = lower value 0.147 | locus YMR129W, stronger effect = lower value 0.161 | locus YMR205C, strain PFK2, stronger effect = lower value 0.172 | locus YMR231W, strain pep5, stronger effect = lower value 0.805 | locus YNL071W, strain lat1, stronger effect = lower value 0.0893 | locus YNL183C, strain NPR1, stronger effect = lower value 0.178 | locus YNL209W, strain ssb2, stronger effect = lower value 0.394 | locus YNL248C, strain rpa49, stronger effect = lower value 0.142 | locus YNL322C, strain KRE1 (second series), stronger effect = lower value 0.228 | locus YNR049C, strain mso1, stronger effect = lower value 0.159 | locus YOR001W, strain rrp6, stronger effect = lower value 0.181 | locus YOR070C, strain gyp1, stronger effect = lower value 0.0975 | locus YOR080W, strain dia2, stronger effect = lower value 0.259 | locus YOR083W, strain WHI5, stronger effect = lower value 0.257 | locus YOR106W, strain vam3, stronger effect = lower value 0.211 | locus YOR231W, strain MKK1, stronger effect = lower value 0.273 | locus YOR265W, strain rbl2, stronger effect = lower value 0.164 | locus YOR270C, strain vph1, stronger effect = lower value 0.123 | locus YOR290C, strain snf2, stronger effect = lower value 0.153 | locus YPL051W, strain arl3, stronger effect = lower value 0.357 | locus YPL078C, strain atp4, stronger effect = lower value 0.203 | locus YPL106C, strain sse1, stronger effect = lower value 0.156 | locus YPL240C, strain hsp82, stronger effect = lower value 0.166 | locus YPL256C, strain CLN2, stronger effect = lower value 0.357
